# Results: PubChem BioAssay AID1578 (Sanford-Burnham Center for Chemical Genomics, 2009)
# Hit rate of the full screen: of about 290,000 compounds, about 3,000 (1%) were called active. Cut-off read from the data, not from the text of the source: active = inhibition mostly above about 36% (no sharp cut-off); inactive = mostly below about 34%. This excerpt belongs to a sample that is enriched for actives.
# Assay: inhibition of NOD1-driven NF-kB reporter – cell-based, luminescence, uHTS, primary screen (AID 1578);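 note: HEK-293T reporter cells stimulated with the NOD1 agonist gamma-tri-DAP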
# Details: NOD1-driven NF-kB luciferase reporter cells, at 4 µM, stronger effect = higher value
row,Structure (SMILES),inhibition
1,CC(=O)Nc1cccc(C(=O)/C=C/c2ccc(C)cc2)c1,34.7% (inactive)
2,CCOc1ccc(OCC)c(S(=O)(=O)n2cc(C)nc2CC)c1,-17.2% (inactive)
3,CCOC(=O)c1ccccc1Nc1cn(C(C)=O)c2ccccc12,-3.8% (inactive)
4,c1ccc(Sc2cccc3ccccc23)c(CNC2=NCCN2)c1,-31.1% (inactive)
5,O=C(Nc1cccc(-c2nnc(-c3ccccc3)o2)c1)C1CCCCC1,30.6% (active)
6,CC(C)(C)c1ccc(C(=O)N2CCN(c3nc4ccccc4o3)CC2)cc1,28.1% (inactive)
7,Cc1nc(SCC(=O)N2CCN(c3ccccc3)CC2)c2oc3ccccc3c2n1,33.4% (inactive)
8,O=C(CSCc1cnn(-c2ccccc2)c1-n1cccc1)NCc1ccccn1,-18.4% (inactive)
9,CCCc1nc2c([nH]1)c(=O)n(C)c(=O)n2C,-7.1% (inactive)
10,Cc1nc(C)c(-c2csc(Nc3ccc(N)cc3)n2)s1,16.7% (inactive)
11,O=C(/C=C/c1ccc(F)cc1)NC(=S)Nc1ccccc1C(=O)NC1CCCCC1,12.3% (inactive)
12,O=C(Cn1ncc(Cl)c(Cl)c1=O)N1CCOCC1,6.8% (inactive)
13,COc1cc2c(cc1OC)C(c1ccc(-c3ccc(Cl)c(Cl)c3)o1)=NCC2,63.1% (inactive)
14,COc1ccc(OC)c2sc(NC(=O)c3ccc(S(=O)(=O)N(C)C)cc3)nc12,-12.2% (inactive)
15,CN1C(=O)C(C)(C)c2cc(S(=O)(=O)NCCc3ccc(Cl)cc3)ccc21,-14.4% (inactive)
16,CC(=O)n1cc(Nc2ccc([N+](=O)[O-])cc2)c2ccccc21,-18% (inactive)
17,Nc1cccc(C(=O)OCC(=O)Nc2cccc3c2C(=O)c2ccccc2C3=O)c1,-3.2% (inactive)
18,Cc1cccc2c1CC(C)(C)N=C2C1=C(O)CCCC1=O,-19.9% (inactive)
19,CC(C)(C)c1nnc(N/N=C/c2ccc(Br)cc2)n(N)c1=O,-33.2% (inactive)
20,FC(F)(F)c1ccc(C2NCCc3sccc32)cc1 (stereo unspecified),-38.2% (inactive)
21,ON1C(c2ccc(Cl)cc2Cl)N(O)[C@H]2CCCC[C@H]21 (stereo partly specified),-8.4% (inactive)
22,CC(NS(=O)(=O)c1ccc(NC(=O)N2CCCCC2)cc1)c1ccccc1 (stereo unspecified),-19.3% (inactive)
23,CCC1Oc2ccc(C)cc2N(CC(=O)NCCN2CCOCC2)C1=O (stereo unspecified),-21% (inactive)
24,FC(F)(F)c1cc(Oc2ccc(Cl)cc2)ncc1-c1nnc(-c2ccc(Cl)cc2)o1,-6.5% (inactive)

row,Structure (SMILES),inhibition
1,COc1ccc2nc(N/C(N)=N/C(=S)Nc3ccccc3)nc(C)c2c1,29.9% (inactive)
2,O=C(Nc1nnc(CSCc2ccc(F)cc2)s1)c1ccc([N+](=O)[O-])cc1,1.6% (inactive)
3,Cc1cc(NC(=O)c2cc3ncc(Br)cn3n2)no1,-40.8% (inactive)
4,N#C/C(=C/c1ccc(Sc2nc3ccccc3[nH]2)o1)c1cccc(Br)c1,3.1% (inactive)
5,O=C(N/N=C(\c1ccccc1)c1ccccn1)c1cccc([N+](=O)[O-])c1,103% (active)
6,COc1ccc(OC)c(NC(=O)CNC(=O)Cn2ccc3ccccc3c2=O)c1,-4% (inactive)
7,Cc1ccc(C(=O)NCc2ccc(F)cc2)cc1NC1=NC2CS(=O)(=O)CC2S1 (stereo unspecified),-41.2% (inactive)
8,COC(=O)C1C(=O)c2c(C)noc2CC1(C)C (stereo unspecified),64.3% (active)
9,CCN(CC)S(=O)(=O)c1cccc(N=Nc2sc(N)nc2C)c1,1.1% (inactive)
10,COc1cccc(CN2CCN(C(=S)NCc3ccc(Cl)cc3)CC2)c1,-10.4% (inactive)
11,CCn1c(CNc2ccc(Cl)cc2)nnc1SCC#N,-48.7% (inactive)
12,CC(C)N(C(=O)COC(=O)c1ccc(Cl)nc1)C(C)C,-35.6% (inactive)
13,CC(=O)/C(C#N)=C1\NC(=O)C(Cc2cc(Cl)ccc2Cl)S1 (stereo unspecified),55% (active)
14,CCOC(=O)C1(Cc2ccccc2C)CCCN(C(=O)c2ccnn2C)C1 (stereo unspecified),-17.1% (inactive)
15,Brc1ccc(N=Nc2ccc3ccccc3n2)cc1,43.4% (active)
16,COc1ccccc1NC(=S)NC(=O)C1CC1,-18.7% (inactive)
17,C#CCN1C(=O)C(O)(CC(=O)/C=C/c2ccco2)c2ccccc21 (stereo unspecified),-14.4% (inactive)
18,COCCNC(=S)N1CCOCC1,-13.4% (inactive)
19,Cc1cccc(Cc2cnc(N3C(=N)SC(c4ccccc4)C3=O)s2)c1 (stereo unspecified),95.5% (active)
20,CC(C)CCNC(=O)c1nn(Cc2ccccc2)c(=O)c2ccccc12,-6.4% (inactive)
21,COc1ccc(/C(C)=N/OC/C(O)=C(\C#N)c2nc3ccccc3[nH]2)cc1OC,5.6% (inactive)
22,CCn1c(-c2ccccc2)c(C(=O)CCl)c2ccccc21,79.5% (active)
23,COc1ccc(C(=O)c2coc3ccc(O)c(CN4CCCCC4)c23)cc1,9.4% (inactive)
24,COc1cc(C(=O)N2CCCCCCC2)ccc1OC1CCN(C(C)=O)CC1,-27.7% (inactive)

row,Structure (SMILES),inhibition
1,Cn1c(=O)c2c(nc(N/N=C/c3ccc(OC(=O)c4ccco4)cc3)n2Cc2ccc(F)cc2)n(C)c1=O,33.2% (inactive)
2,CCCNS(=O)(=O)c1ccc(CCC(=O)Nc2cc(Cl)ccc2Oc2ccccc2)cc1,79.1% (active)
3,N#Cc1cc(NC(=O)c2ccc(F)cc2)c(=O)n2c1[nH]c1ccccc12,67.8% (active)
4,COc1ccc(Cn2cccc(NC(=O)Nc3ccc(F)cc3)c2=O)cc1,37.8% (inactive)
5,Clc1ccc(CNCC2CCCO2)cc1 (stereo unspecified),5.9% (inactive)
6,CCCCCc1ccc(-c2ccc(/C=C/C(N)=O)cc2)nc1,-38.2% (inactive)
7,O=S(=O)(c1cnc(Cl)c(Cl)c1)N1CCN(c2ncccn2)CC1,-5.2% (inactive)
8,Cc1ccc2[nH]c(C)c(/C=C/c3cc[n+](C)cc3)c2c1,5.6% (inactive)
9,CCCn1c(N)c(N(CCOC)C(=O)/C=C/c2cccc(Cl)c2)c(=O)[nH]c1=O,-16.5% (inactive)
10,C/C(=C/Cc1c(O)cc2oc(C)cc(=O)c2c1O)COC1OC(CO)C(O)C(O)C1O (stereo unspecified),-47.3% (inactive)
11,CCN1C(=O)/C(=C/N(C)c2ccccc2)OC1=S,-15.3% (inactive)
12,COc1cc2ncnc(NCc3cccc(Cl)c3)c2cc1OC,44.2% (inactive)
13,Cc1ccccc1S(=O)(=O)Cc1ccc(C(=O)N2CCN(c3ccccc3F)CC2)o1,21.3% (inactive)
14,CCOC(=O)C(=CNc1cc(C(F)(F)F)ccc1N1CCOCC1)C(=O)OCC,4% (inactive)
15,O=C(/C=C/c1ccc(OCCCF)cc1)Nc1ccnc(-c2cccnc2)n1,8.2% (inactive)
16,COc1cccc(/C=N/Nc2ccccc2C(=O)O)c1O,-5.1% (inactive)
17,O=C(Nc1ccccn1)c1ccc2ccccc2c1O,-61.1% (inactive)
18,Cc1cc(=O)[nH]c(N=N/C(=N/Nc2ccc(O)cc2)c2ccccc2)n1,105% (active)
19,O=C(Cn1cnc(S(=O)(=O)N2CCCCC2)c1)NCc1ccco1,-11.7% (inactive)
20,Cc1cccnc1Nc1ncnc(N)c1[N+](=O)[O-],-32% (inactive)
21,Cc1ccc2c(Cl)cc(Cl)c(OCC(=O)NCc3ccco3)c2n1,101% (active)
22,CCc1cccc(NC(=O)c2cnn(-c3ccccc3)c2C)c1,-1.5% (inactive)
23,CCN1CCN(Cc2ccc(NC(=O)c3ccc(C)c(NC(=O)c4cccc5[nH]ccc45)c3)cc2C(F)(F)F)CC1,-0.1% (inactive)
24,COc1ccc(-c2csc(/C(C#N)=C\c3cccc([N+](=O)[O-])c3)n2)cc1,-40.1% (inactive)

row,Structure (SMILES),inhibition
1,Cc1ccc(CNC(=O)Cn2cncn2)cc1,8.6% (inactive)
2,O=C(Nc1ccccc1)C1COc2ccccc2O1 (stereo unspecified),-21.9% (inactive)
3,C[n+]1cccc2c(Br)ccc([O-])c21,-5.6% (inactive)
4,COc1cc(/C=N/Nc2ccccn2)ccc1O,7.2% (inactive)
5,C=C1/C(=C\C=C2/CCC[C@]3(C)[C@@H]([C@H](C)CCCC(C)(C)O)CC[C@@H]23)C[C@@H](O)C[C@@H]1O,65.6% (active)
6,COc1ccc(/C=C2\COc3ccccc3C2=O)c(OC)c1,-27.3% (inactive)
7,CCC(=O)Nc1ccc(Cl)c(NC(=O)c2ccccc2OC)c1,57.1% (active)
8,O=C1CC(c2nc3ccccc3[nH]2)CN1Cc1ccccc1 (stereo unspecified),-15% (inactive)
9,COc1ccc(Nc2nc3ccccc3nc2NS(=O)(=O)c2cccs2)c(OC)c1,18% (inactive)
10,CC(C)[N+]1=C2C=CC=CC=C2SC12C([N+](=O)[O-])=CC(=[N+]([O-])[O-])C=C2[N+](=O)[O-] (stereo unspecified),-8.1% (inactive)
11,CSc1ccccc1NC(=O)c1ccc(CN2CCOCC2)cc1,-18.3% (inactive)
12,COc1cc(OC)cc(-n2nnnc2SCC(=O)Nc2nc3c(s2)CCCC3)c1,-3.7% (inactive)
13,N#CC1=C(S)N(c2ccccc2)C(c2ccco2)NC1=O (stereo unspecified),68.4% (active)
14,O=C(NNC1=C(C(=O)C(F)(F)F)CCC1)c1cccc(Cl)c1,83% (active)
15,Cc1cc(Oc2ccc(N)cn2)ccc1Cl,4.5% (inactive)
16,COC(=O)c1c(C)n(-c2ccc(C)cc2)c2ccc(O)cc12,18.7% (inactive)
17,Fc1cccc(CN2CCN(Cc3nc(CCc4ccccc4)no3)CC2)c1,-21.1% (inactive)
18,COc1ccccc1-c1noc(-c2cc(OC)c(OC)c(OC)c2)n1,-24% (inactive)
19,O=C(O)CCc1ccc(-c2ccc(Br)cc2)n1Cc1ccco1,-8.6% (inactive)
20,CCOC(=O)N1CCN(C(=O)c2cccc(F)c2)CC1,-43.9% (inactive)
21,Cc1c(NC(=O)c2ccccc2)c(=O)n(-c2ccccc2)n1C,-17.8% (inactive)
22,Nc1cc(-c2ccc(Br)cc2)nc2cc(-c3ccccc3)nn12,-10.5% (inactive)
23,Cc1ccccc1-n1c(=O)cc(N2CCN(Cc3ccccc3)CC2)[nH]c1=O,-4.3% (inactive)
24,COc1cc2[nH]c(=S)nc(NCc3ccc(Cl)cc3)c2cc1OC,-8.3% (inactive)
